This note sets out measurements from PubChem BioAssay (NCI).

Compounds without any hit were thinned out: in the full panel of roughly 83,000, 20% have a hit.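 Treatment: one concentration, 48 hours, 96-well format. Scoring: percent growth, with anything below 10 considered active.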 Unmarked numbers belong to inactive results. Calls of active or inactive are those of the source.

Common to all, as to assay: NCI-60 one-dose screen, 48 h (100 = growth as untreated, 0 = no growth, -100 = all killed)
One assay has as its system SR leukemia. The following applies: 10 µM unless noted.
Another assay has as its system RPMI-8226 leukemia. The following applies: 10 µM.
A further assay deals with OVCAR-8 ovarian. The following applies: 10 µM unless noted.
In a further assay the test system is OVCAR-5 ovarian. The following applies: 10 µM unless noted.
The next assay deals with OVCAR-4 ovarian. The following applies: 10 µM unless noted.
Another assay relates to SK-OV-3 ovarian. The following applies: 10 µM.
The next assay concerns IGROV1 ovarian. The following applies: 10 µM unless noted.
The test system of another assay is OVCAR-3 ovarian. The following applies: 10 µM unless noted.
The test system of another assay is HS 578T breast. The following applies: 10 µM unless noted.
The next assay concerns NCI/ADR-RES ovarian. The following applies: 10 µM unless noted.

Consider `Cc1nc2cc(Nc3nc(Nc4ccc(F)cc4)nc(N4CCCC4)n3)ccc2n1Cc1ccccc1`, for which the growth in the assay with SR leukemia is -27.9% (active); in the assay with RPMI-8226 leukemia it was -47.4% (active); with OVCAR-8 ovarian, -35.2% (active); in the assay with OVCAR-5 ovarian, -54.8% (active); with OVCAR-4 ovarian it was 4.79% (active); with SK-OV-3 ovarian, -2.81% (active). Further, the growth is -6.78% (active) in the assay on IGROV1 ovarian, -84% (active) with OVCAR-3 ovarian, 30.6% in the assay on HS 578T breast and -28% (active) in the assay with NCI/ADR-RES ovarian.
For the compound `CCCCc1ccc(NC(=O)C(F)(F)F)cc1`, the growth with SR leukemia is 86.4%; in the assay on RPMI-8226 leukemia, 91.4%; in the assay with OVCAR-8 ovarian, 95.1%; with OVCAR-5 ovarian it was 99.6%; with OVCAR-4 ovarian, 114%; with SK-OV-3 ovarian, 109%. Further, the growth in the assay with IGROV1 ovarian was 113%; with OVCAR-3 ovarian, 106%.
Consider `Clc1ccc(Nc2ccnc(N3CCN(c4ccnc5cc(Cl)ccc45)CC3)n2)cc1`, for which the growth was 37.2% in the assay on SR leukemia; 34.5% in the assay with RPMI-8226 leukemia; 61.4% in the assay with OVCAR-8 ovarian; 70.6% in the assay on OVCAR-5 ovarian; 41.9% with OVCAR-4 ovarian; 62.5% with SK-OV-3 ovarian. The growth is -4.05% (active) in the assay on IGROV1 ovarian, 35.5% in the assay with OVCAR-3 ovarian and 49.1% with HS 578T breast.
Regarding `O=C(Nc1ccccc1)Oc1cccc2cccnc12`, the growth is 48.2% in the assay on SR leukemia; 76.2% in the assay with RPMI-8226 leukemia; 74.4% in the assay with OVCAR-8 ovarian; 92.9% in the assay with OVCAR-5 ovarian; 76.8% with OVCAR-4 ovarian; 112% in the assay on SK-OV-3 ovarian. For the same compound, the growth was 20.4% with IGROV1 ovarian, -19.4% (active) with OVCAR-3 ovarian and 116% with HS 578T breast.
As for `COc1cc(/C=C2\C(=O)N(c3c(Cl)cccc3Cl)c3ccccc32)cc(OC)c1O`, the growth in the assay with SR leukemia was 3.84% (active); in the assay with RPMI-8226 leukemia, 12.5%; in the assay with OVCAR-8 ovarian, 33.1%; with OVCAR-5 ovarian, 89.8%; with OVCAR-4 ovarian, 53.6%; in the assay on SK-OV-3 ovarian, 53.7%. Further, the growth was 6.56% (active) in the assay with IGROV1 ovarian, 46% in the assay on OVCAR-3 ovarian and 39.8% in the assay with HS 578T breast.
As for `O/N=C/c1cccs1`, the growth was 96.8% in the assay with SR leukemia; 112% with RPMI-8226 leukemia; 98.3% in the assay with OVCAR-8 ovarian; 100% in the assay with OVCAR-5 ovarian; 115% in the assay with OVCAR-4 ovarian; 118% in the assay with SK-OV-3 ovarian. Moreover, the growth with IGROV1 ovarian is 108%; with OVCAR-3 ovarian, 119%; in the assay with HS 578T breast, 116%; in the assay on NCI/ADR-RES ovarian it was 121%.
Take `COc1cc(/C=C/C(=O)C2=C(/C=C/c3ccc(O)c(OC)c3)NC(=O)NC2c2ccc(O)c(OC)c2)ccc1O` (stereo unspecified): the growth in the assay with SR leukemia is 79%; in the assay on RPMI-8226 leukemia, 76.2%; with OVCAR-8 ovarian, 86.3%; in the assay with OVCAR-5 ovarian, 94.2%; with OVCAR-4 ovarian, 93%; in the assay with SK-OV-3 ovarian it was 116%. The growth was 113% with IGROV1 ovarian, 104% in the assay with OVCAR-3 ovarian, 81% with HS 578T breast and 107% with NCI/ADR-RES ovarian.
On to `COc1ccccc1-n1c(SCc2cc(OC)c(OC)c(OC)c2)nc2ccc(Cl)cc2c1=O`, for which the growth with SR leukemia was 16.1%; with RPMI-8226 leukemia, 17.4%; in the assay on OVCAR-8 ovarian, 55.3%; with OVCAR-5 ovarian it was 53.3%; in the assay with OVCAR-4 ovarian, 63%; in the assay with SK-OV-3 ovarian it was 59.5%. Further, the growth was 47.7% in the assay on IGROV1 ovarian, 0.54% (active) with OVCAR-3 ovarian and 39.6% with HS 578T breast.
Turning to `CCCCc1ccc(C(O)(CCN2CC3CCC(CC3)C2)c2ccccc2)cc1` (stereo unspecified), the growth in the assay with SR leukemia was 68%; in the assay with RPMI-8226 leukemia it was 72.2%; with OVCAR-8 ovarian it was 104%; in the assay on OVCAR-5 ovarian, 90.9%; in the assay on OVCAR-4 ovarian it was 97%; in the assay on SK-OV-3 ovarian, 91.2%. Further, the growth in the assay with IGROV1 ovarian is 95.2%; in the assay with OVCAR-3 ovarian it was 91.9%.
As to `CN1CCc2c(Sc3ccc(C(=O)NO)cc3)c3ccccc3n2C1`, the growth is 12.6% in the assay with SR leukemia; 7.63% (active) with RPMI-8226 leukemia; 7.62% (active) in the assay on OVCAR-8 ovarian; 27.1% in the assay with OVCAR-5 ovarian; 28.3% with OVCAR-4 ovarian; 62.4% with SK-OV-3 ovarian. Moreover, the growth with IGROV1 ovarian was 75.6%; in the assay on OVCAR-3 ovarian, 42.8%; with HS 578T breast, 60.2%; in the assay with NCI/ADR-RES ovarian, 75.2%.
In the case of `Cc1ccc(C2SCC(=O)N2NC(=O)c2[nH]c3ccc(F)cc3c2-c2ccccc2)cc1` (stereo unspecified), the growth in the assay with SR leukemia is 76.1%; in the assay with RPMI-8226 leukemia, 86.7%; with OVCAR-8 ovarian it was 92.1%; with OVCAR-5 ovarian, 99.9%; in the assay with OVCAR-4 ovarian, 79.7%; in the assay on SK-OV-3 ovarian it was 107%. In addition, the growth was 88.4% with IGROV1 ovarian, 92% in the assay on OVCAR-3 ovarian, 95.3% with HS 578T breast and 92% in the assay with NCI/ADR-RES ovarian.
For the compound `Cc1ccc(C(=O)O[C@H](C(=O)O)[C@H](OC(=O)c2ccc(C)cc2)C(=O)O)cc1`, the growth in the assay on SR leukemia was 87.5%.
For the compound `CC(=O)c1cc(C)c(OC(=O)c2ccccc2)c(C)c1`, the growth in the assay with SR leukemia was 82.8%; in the assay with RPMI-8226 leukemia, 80.4%; in the assay on OVCAR-8 ovarian, 103%; with OVCAR-5 ovarian, 106%; in the assay on OVCAR-4 ovarian, 91.6%; in the assay with SK-OV-3 ovarian, 103%. The figures for the growth in the assay on IGROV1 ovarian, in the assay with OVCAR-3 ovarian and in the assay with HS 578T breast were 123%, 106% and 100%, respectively.
As for `Cn1c2ccccc2c2nn(C(=O)c3ccccc3)c(=O)nc21`, the growth is 93.7% in the assay with SR leukemia; 98.7% with RPMI-8226 leukemia; 117% with OVCAR-8 ovarian; 101% with OVCAR-5 ovarian; 125% with OVCAR-4 ovarian; 116% in the assay on SK-OV-3 ovarian. Moreover, the growth is 101% in the assay on IGROV1 ovarian, 122% in the assay on OVCAR-3 ovarian and 105% in the assay with HS 578T breast.
